# Calls of active or inactive are those of the source. The rule behind the calls is not given here.
# Test system: HIV-1 nucleocapsid protein NCp7 (binding to TG oligonucleotide)
# Experiment: HIV Nucleocapsid (AID 346);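 note: potency is for inhibitors that block NC binding and lower polarization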
# Conditions: HIV-1 NC / fluorescein-TGTGTGTG probe, fluorescence polarization
# Method in brief: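 HIV-1 NC (100 nM) binding to fluorescein-labelled ssDNA TG4xF (10 nM) in Hepes pH 7.5, 250mM NaCl, 1uM ZnCl2, TCEP and 2-mercaptoethanol; compounds pin-transferred, 1 hr room temperature, fluorescence polarization read on CCD imager.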
# Potency is the fitted concentration of half-maximal effect.
row,Structure (SMILES),Potency
1,O=c1c(-c2ccc(Cl)cc2)nc2cnc(Nc3ccccc3)nc2n1C1CC1,> 20 µM (inactive)
2,O=c1c(-c2cccs2)nc2cncnc2n1-c1ccccc1,18.2 µM (inactive)
3,COc1ccc(NC(=O)N2CCCC3(CCN(C(=O)c4cccc(F)c4)CC3)C2)cc1,> 20 µM (inactive)
4,COc1ccc(Oc2ncc3nc(-c4ccccc4)c(=O)n(C4CC4)c3n2)cc1,> 20 µM (inactive)
5,COc1ccccc1CNc1ccnc(-c2cccnc2)n1,> 20 µM (inactive)
6,CS(=O)(=O)N1CCC[C@@]2(CCN(C(=O)Nc3ccccc3)C2)C1,> 20 µM (inactive)
7,COc1ccccc1CN1CC[C@@]2(CCCN(S(=O)(=O)c3ccccc3)C2)C1,> 20 µM (inactive)
8,N#Cc1cccc(-c2nc(N3CCNCC3)c3ccccc3n2)c1,> 20 µM (inactive)
9,COc1ccccc1CNc1ccnc(-c2cccc(C#N)c2)n1,> 20 µM (inactive)
10,COc1ccccc1CN1CC2(CCN(C(=O)c3cc(C(F)(F)F)cc(C(F)(F)F)c3)CC2)C1,> 20 µM (inactive)
11,N#Cc1cccc(-c2nc3cnc(N4CCOCC4)nc3n(C3CC3)c2=O)c1,> 20 µM (inactive)
12,COc1ccc(-n2c(=O)c(-c3ccc(Cl)cc3)nc3cnc(N(C)C)nc32)cc1,> 20 µM (inactive)
13,Cn1cc(-c2nc3cnc(N4CCNCC4)nc3n(CCC#N)c2=O)c2ccccc21,> 20 µM (inactive)
14,COc1ccc(Oc2ncc3nc(C)c(=O)n(C[C@H]4CCCO4)c3n2)cc1,> 20 µM (inactive)
15,O=C(c1csnn1)N1CCC2(CC1)CN(C(c1ccccc1)c1ccccc1)C2,> 20 µM (inactive)

# — PubChem BioAssay (NCATS)
